DRD3 antagonist = antagonists of human D3 dopamine receptor; max response, negative = inhibition, %; D3R cells, DiscoveRx beta-arrestin luminescence, antagonist mode; active compounds read low; P35462; actives 2.5% (n = 360,000); AID 652054; in the data active means max response below about -50%; inconclusive means no clear call, values can overlap the other calls; further: on the % scale 0 is the no-effect control and ±100 the full control effect
Target sequence (P35462 whole entry, looked up): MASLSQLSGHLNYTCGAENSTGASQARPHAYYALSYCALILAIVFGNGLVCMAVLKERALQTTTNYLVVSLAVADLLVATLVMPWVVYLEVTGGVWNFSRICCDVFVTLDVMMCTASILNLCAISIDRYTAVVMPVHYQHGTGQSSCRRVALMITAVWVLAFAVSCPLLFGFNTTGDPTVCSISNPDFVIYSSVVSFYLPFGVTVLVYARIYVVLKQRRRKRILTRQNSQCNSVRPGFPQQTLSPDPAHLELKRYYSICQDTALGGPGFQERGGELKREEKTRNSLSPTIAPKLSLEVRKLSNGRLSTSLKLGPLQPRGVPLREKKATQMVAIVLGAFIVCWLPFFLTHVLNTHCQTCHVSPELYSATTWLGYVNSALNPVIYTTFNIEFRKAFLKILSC
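Cells expressing the human receptor were seeded at 1500 cells/well, incubated overnight at 37 degrees C in 5% CO2, then exposed to library compounds with dopamine controls for 90 minutes at 37 degrees C before luminescent detection.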
S2 tox = viability counter-screen for ATXN expression inhibitors | S2 cells (HEK-293 line with an ATXN2-luciferase reporter) viability, CellTiter-Fluor protease fluorescence, 24 h | Potency, µM (series often up to 56.7 µM), most hits filed as cytotoxic | actives 0.49% (n = 400,000) | AID 651635; further: potency means the concentration at half of the fitted maximal effect; nearly all actives have a fitted effect of over 40% in size
a7 integrin act = activates integrin-mediated alleviation for muscular dystrophy. alpha7betagal myoblasts, beta-gal FDG fluorescence, 48 h. Potency, µM (highest dose often 38.3 µM), for the others: at the highest dose activation, actives largely listed as activators. actives 0.064% (n = 350,000). AID 624291;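 further: potency means the concentration at half of the fitted maximal effect; 100% = response of the positive control SU9516; nearly all actives have a fitted effect of over 60% in size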
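alpha7betagal+/- myoblasts (passage 13, 250/well) treated 48 h at 37C with compounds at 1:260 dilution of DMSO stock. Lysed, then beta-galactosidase activity read as FDG fluorescence (ex 480/em 540) after 30 min, with pre-read for autofluorescence.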
ATXN2 expr inh = ATXN2 expression inhibition; AID 1745845; HEK-293 ATXN2-luciferase reporter, luminescence, 24 h; Potency, µM (doses to about 57 µM), for the others: top-dose activity change, negative = inhibition, usual class: inhibitors; actives 0.72% (n = 360,000); further: potency means the concentration at half of the fitted maximal effect; on the % scale 0 is the no-effect control and ±100 the full control effect; nearly all actives have a fitted effect of over 55% in size
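ATXN2-luciferase reporter cells (luciferase flanked by upstream and downstream ATXN2 gene portions) were treated 24 h at 37 °C with compounds at up to 57 uM. SteadyGlo luminescence gave expression; GF-AFC fluorescence gave viability.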
IL-1B inflam inh = inflammasome signaling inhibition, IL-1 beta readout; THP-1 LPS/ATP IL-1B secretion, AlphaLISA, 16 h; active compounds read low; activity change, % at 57.5 µM; actives 4.7% (n = 360,000); AID 743279; in the data active means activity change below about -50%; inconclusive means mostly about -30% to -49%; further: on the % scale 0 is the no-effect control and ±100 the full control effect
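Secreted IL-1B measured by AlphaLISA bead assay after 16 h compound exposure of THP-1 cells; compounds (final up to 57.5 uM) added 1 h before LPS (250 ng/mL) and ATP (1.25 mM) stimulation; lower signal means less secretion.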
DRD3 agonist = agonists of human D3 dopamine receptor. P35462. D3R DiscoveRx beta-arrestin cells, luminescence, 90 min. max activation, %. actives 0.58% (n = 410,000). AID 652048; in the data active means max activation above about 30%; further: 0% is about no effect
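Agonist-mode cell screen: cells plated at 1500/well and incubated overnight at 37 °C, then exposed to library compounds for 90 min at 37 °C. Detection reagent was added for 30–60 min at room temperature, and luminescence was read.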
* = called active by the depositor; i = inactive; ? = inconclusive; . = not tested or not shown; ! = a repeat was not active; [ ] = another dose, or the depositor's remark. Sampled rows, rich in hits. Any-hit rate of the full collection: about 7%. Unless noted, the call rests on the fitted dose curve; in most records, active means well fitted curve in the direction sought with a large enough effect; inconclusive means small, poorly fitted or top-dose-only effect, or another doubt; inactive means no such curve, though single readings can be large; an effect the other way counts as inactive or inconclusive.

SMILES | DRD3 antagonist | S2 tox | a7 integrin act | ATXN2 expr inh | IL-1B inflam inh | DRD3 agonist
Cc1oc2c(C)c3oc(=O)c4c(c3cc2c1C)CCCC4 | 26 | ? | 4% | -11% | -24 | 32*
COc1ccc(/C=C/CN2CCCC(CCC(=O)NCc3ccc(F)c(F)c3)C2)cc1 (stereo not drawn) | -55* | . | -66% | -32% | -84* | -32
O=C(COC(=O)C1(c2ccc(F)cc2)CCCC1)NCc1ccc2c(c1)OCO2 | -11 | ? | -11% | ? | -4 | -2
O=C(CSc1ccccn1)NC1CCCc2c1cnn2-c1ccccc1F (stereo not drawn) | 0 | i | -25% | . | 24 | -14
CCN(CC)S(=O)(=O)c1ccc(O)c(NC(=O)CN2CCc3ccccc3C2)c1 | 8 | ? | 12% | -1% | 7 | 1
O=C(CCN1CCCCCC1)Nc1ccc(F)c(F)c1 | -62* | i | 21% | -5% | -24 | -12
Cc1ccccc1NC(=O)Cn1c(=O)n(Cc2ccccc2)c(=O)c2c(C)c(C)sc21 | 2 | ? | 18% | -4% | 10 | 0
Cc1ccc(/C=C2\SC(=S)N(CCC(=O)N3CCCCC3)C2=O)cc1 | 2 | i | -30% | 22% | -9 | 15
O=C(NCCN1CCc2ccccc2C1)Nc1ccc(F)cc1 | -77* | i | -5% | 4% | 6 | -11
CN(C)S(=O)(=O)c1ccc(Cl)c(NC(=O)CN2CCc3ccccc3C2)c1 | 2 | i | -54% | ? | -16 | 74*
O=C(CSc1nnc(CNC(=O)c2cccs2)o1)NCC1CCCO1 (stereo not drawn) | 1 | i | -1% | 2% | 8 | 0
Cc1ccc(C(=O)CC(=O)c2cccc(F)c2)c(O)c1 | -62* | ? | -22% | -18% | 62 | -3
CCOC(=O)c1c(CSc2ccccc2)n(C)c2cc(Br)c(OCC(O)CNC(CO)(CO)CO)cc12 (stereo not drawn) | 9 | . | -62% | ? | -100* | 2
CCCCN1C(=O)C(=O)N(CC(=O)c2ccc[nH]2)C1=O | 43 | i | 14% | 12% | 4 | 3
Cc1ccc(N2CCN(C(=O)c3c(C)oc4ncn(C)c(=O)c34)CC2)c(C)c1 | . | i | . | 3% | . | 3
COC(=O)CN1C(=O)[C@H]2[C@@H](c3ccc(C)o3)N3C(=O)CN(Cc4ccccn4)C(=O)[C@@]3(C)[C@H]2C1=O | ? | i | 5% | -2% | 19 | -32
Clc1ccc2nnnc(-c3ccccc3)c2c1 | 4 | ? | -37% | 15µM* | -100* | -3
O=C(O)CSc1cc(NS(=O)(=O)c2cccc([N+](=O)[O-])c2)c2ccccc2c1O | -51* | i | -6% | ? | -86* | -16
CCOc1ccc2nc(NC(=O)C3(C)CC3(Br)Br)sc2c1 (stereo not drawn) | 0 | i | -47% | . | -16 | 7
COc1cc(NC(=O)c2cccs2)ccc1NC(=O)Cc1ccccc1 | 1 | i | 30% | 4% | -17 | -12
CCc1ccc(C2Sc3ccccc3NC3=C2C(=O)c2ccccc23)cc1 (stereo not drawn) | . | 28µM* | . | -37% | . | -6
CC(=O)Nc1cc2c3ccccc3n(C)c2cc1[N+](=O)[O-] | -13 | i | -24% | -13% | -18 | -13
COc1ccc(CN2CCN(CCCc3ccccc3)C(CCO)C2)c(O)c1 (stereo not drawn) | 1 | i | -15% | -12% | 7 | -12
O=C(O)CCC(C(=O)O)n1c(O)c(C2=c3ccccc3=NC2=O)sc1=S (stereo not drawn) | -103* | ? | -43% | -2% | 5 | -9
CCCCCn1c(CCNC(=O)CCC)nc2ccccc21 | -18 | i | 9% | 1% | 33 | -2
COc1ccc(C)cc1Nc1n[n+](-c2ccccc2)c(-c2c(OC)ccc3ccccc23)s1 | -15 | . | -4% | ? | -75* | -50
Cc1ccc(NC(=O)c2c(C)oc3ccc(O)c(CN4CCCCC4)c23)cc1 | . | ? | . | -34% | . | 4
CCOC(=O)C(CCCCCOc1ccc([N+](=O)[O-])cc1)C(=O)OCC | 21 | i | -49% | -9% | 7 | 17
C=CCC[C@@H](Cc1ccc(F)cc1)C(=O)OC[C@H](C)NC(=O)[C@@H](CC=C)CC(=O)N(CCO)Cc1ccccc1 | -5 | ? | -15% | ? | ? | -6
COc1cc(CNCc2cc(OC)ccc2OC)cc(OC)c1 | 2 | i | 14% | -23% | -57* | -10
